Among all 360,000 compounds or so, about 7,500 (2.1%) were called active. Inconclusive results (about 8%) are left out. This excerpt belongs to a sample that is enriched for actives. Values without a mark were called inactive. Calls follow the shape of the dose curve; as a rule, active = well fitted cell-killing curve with a large enough effect; inconclusive = small, poorly fitted or top-dose-only effect, or effect the other way, or another doubt; inactive = no such curve, though single readings can be large or run the other way.
Test: qHTS for induction of synthetic lethality in tumor cells producing 2HG: qHTS for the HT-1080-IDH1KD cell line;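 as to activity, negative = toxicity: 0% = DMSO wells and -100% = cell-free medium wells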
Settings: HT-1080 IDH1 knockdown viability, ATP luminescence, 48 h; series mostly up to 46.1 µM; activity, negative = toxicity: at the top concentration
Method in brief: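 After a 2 h attachment period, IDH1KD HT-1080 cells took pin-transferred compound for 48 h at 37 °C; ATP-based luminescence after 10 min room-temperature reagent incubation reported viability.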
Potency is read from the fitted curve at half-maximal effect.

Row | Structure (SMILES) | activity, negative = toxicity | Potency
1 | O=C(OC1CC2CC1[C@H]1CCCCN1C2=O)N1CCOCC1 (some centres not stated) | 4.09% | 
2 | CCOC(=O)[C@]12CCCC=C1N(CCC1=CCCCC1)C(=O)[C@H](CC(=O)N1CCN(C(=O)c3ccco3)CC1)C2 | -9.21% | 
3 | COC(=O)[C@]12CCCCC=C1N(Cc1ccco1)C(=O)[C@H](CC(=O)NCC1CCCCC1)C2 | 5.64% | 
4 | Cc1ccc(-c2nc(-c3ccncc3)no2)c(C)c1 | 1.59% | 
5 | CC(C)C[C@H]1CN([C@@H](Cc2ccccc2)CN2CCC[C@@H]2CN2C(=O)C(=O)NC[C@@H]2Cc2ccc(O)cc2)C(=O)C(=O)N1CCc1ccccc1 | 3.99% | 
6 | CC(C)CC1C(=O)N(Cc2cn(CC3CCCCC3)nn2)CCS(=O)(=O)N1Cc1ccc(-c2ccc(Cl)cc2)cc1 (configuration not stated) | -2.65% | 
7 | COc1cc2nc(N3CCCN(C)CC3)nc(NC3CC3)c2cc1OC | -19% | 
8 | Cc1ccccc1S(=O)(=O)NC(=O)C1(C)CCN1C(=O)C1(c2ccc(Cl)cc2)CC1 (configuration not stated) | 28% | 
9 | C/C(=N\Nc1ccc(Cl)nn1)c1ccccc1O |  | 3.26 µM (active)
10 | CCOc1cc(/C=N/NC(=O)c2c(C)nc3ccc(Cl)cn23)ccc1O | -2.43% | 
11 | Cc1ccccc1C(=O)N1CCN(c2ccc(NC(=O)c3cccs3)cc2)CC1 | -0.779% | 
12 | Nc1cccc(-c2cncc(N3CCN(Cc4ccccn4)CC3)n2)c1 | 7.1% | 
13 | Cc1ccnc(SC2CC(=O)N(c3ccccc3)C2=O)n1 (configuration not stated) | -0.931% | 
14 | CCC(C(=O)OCC(=O)Nc1ccccc1-c1ccccc1)c1ccccc1 (configuration not stated) | 3.86% | 
15 | CCCS(=O)(=O)NC(=O)C1(C)CCCN(C(=O)c2ccnc(Cl)c2)C1 (configuration not stated) | 0.0267% | 
16 | Cc1ccc(C(=O)N/N=C/c2cccc3ccccc23)cn1 | 6.84% | 
17 | CCCCCCN1C[C@H](O)[C@@H](n2cc(C3CC3)nn2)C[C@@H]1c1ccc(Cl)cc1 | 6.32% | 
18 | Cc1cc(Br)cn2c(Cc3ccsc3)c(-c3ccc(C#N)cc3)nc12 | -12.2% | 
19 | CCOC(=O)/C=C/C(=O)OCC(=O)NC(c1ccccc1)c1ccccc1 |  | 20.6 µM (active)
20 | CCCCCCn1c(=O)n2n(c1=O)C[C@]1(OC(=O)NCc3ccc(OC)c(OC)c3)CN(S(=O)(=O)c3ccc(C)cc3)C[C@]1(O)C2 | -14.7% | 
21 | COc1ccc(-c2c(C)cc3oc(=O)cc(-c4ccccc4)c3c2C)cc1OC | 5.89% | 

Row | Structure (SMILES) | activity, negative = toxicity | Potency
22 | CC(=O)Nc1ccc(NC(=O)COC(=O)c2ccccc2C(=O)c2ccccc2)cc1 | -3.82% | 
23 | CSc1ccccc1-c1nnc(-c2ccc(Cl)cc2)o1 | -1.6% [at 9.24 µM] | 
24 | CC1(C)CC(N2CCN(C(c3ccccc3)c3ccccc3)CC2)=CC(=[N+]2CCCCC2)C1 |  | 2.59 µM (active)
25 | COc1cc(/C=C/C(=O)N2c3ccccc3Sc3ccc(C(F)(F)F)cc32)cc(OC)c1OC | 4.35% | 
26 | O=C1[C@@H](c2ccccc2)[C@@H](c2ccccc2)N1c1cccnc1 |  | 16.4 µM (active)
27 | Cc1ccc(SCC(=O)N2CCN(c3ccc(F)cc3)CC2)cc1 | 17.4% | 
28 | Cc1ccc(-c2nn(-c3ccccc3)cc2C(=O)NCCCN2CCCC2=O)cc1 | 1.8% | 
29 | Cc1ccc(-c2csc(-c3cc(C)on3)n2)cc1 | 21.4% | 
30 | Cn1nc(N)c2ncc(C(Cl)(Cl)Cl)nc21 | -5.53% | 
31 | COc1ccccc1NC(=O)C1CCCN1S(=O)(=O)c1ccc(Cl)cc1 (configuration not stated) | -1.61% | 
32 | CCOC(=O)c1cc(C)nc(S(C)(=O)=O)c1C#N |  | 20.6 µM (active)
33 | NC(=O)c1ccccc1N(Cc1ccccc1)S(=O)(=O)c1ccccc1 | -3.44% | 
34 | Cc1nn(C)c(C)c1NS(=O)(=O)c1ccc(OC(F)(F)F)cc1 | -4.46% | 
35 | CCOC(=O)C1CCN(C(=O)Nc2ccc(C)c(Cl)c2)CC1 | -4.51% | 
36 | CCC(=C/c1sc2ccc3ccccc3c2[n+]1C)/C=C1\Sc2ccc3ccccc3c2N1C |  | 5.17 µM (active)
37 | COc1ccc(S(=O)(=O)NCCCc2ccccc2)cc1 | 12.5% | 
38 | O=C(NCc1cccc(C(F)(F)F)c1)c1ccc2sc(COCCO)nc2c1 | -7.31% | 
39 | O=C(Nc1ccncc1)c1ccc(Cl)c([N+](=O)[O-])c1 | 7.37% | 
40 | O=C(CC[C@H]1O[C@@H](n2ccc(=O)[nH]c2=O)[C@H](O)[C@@H]1O)N[C@H](Cc1ccccc1)C(=O)NCCCN1CCCC1=O | -0.192% | 
41 | O=C(NCc1ccc(F)cc1)c1cc(C2CCCCN2C(=O)c2ccccn2)on1 (configuration not stated) | 23.9% | 
42 | COc1cc(-c2nnc(NC(=O)CS(=O)(=O)c3ccc(Cl)cc3)o2)cc(OC)c1OC | -18.1% | 

Row | Structure (SMILES) | activity, negative = toxicity | Potency
43 | O=C(Cc1ccc(Br)cc1)NCCc1ccccc1 | -2.12% | 
44 | CC1(C(=O)NCc2ccccc2)CSCC(=O)N1CCCN1CCOCC1 (configuration not stated) | -9.76% | 
45 | O=C(Nc1ccc(O)cc1)c1ccc(NC(=O)c2ccco2)cc1 |  | 13 µM (active)
46 | COc1cccc(CN(C)C(=O)CC[C@H]2O[C@@H](n3cnc4c(NC(=O)c5ccccc5)ncnc43)[C@H](O)[C@@H]2O)c1 | 13.1% | 
47 | NS(=O)(=O)c1ccc(CNC(=O)c2cc(S(=O)(=O)N3CCOCC3)ccc2N2CCCC2)cc1 | -0.265% | 
48 | CC1CN(C(=O)CCC(=O)NCCCN2CCC(Cc3ccccc3)CC2)c2cc(Cl)ccc2O1 (configuration not stated) |  | 16.4 µM (active)
49 | COc1cc(C=O)ccc1Oc1nnnn1-c1ccccc1 | 0.603% | 
50 | Cc1cccc(N(CC(=O)N2CCCC2)S(C)(=O)=O)c1C | 0.0682% | 
51 | CCCCOC(=O)Nc1nccs1 | 5.67% | 
52 | Fc1ccc2[nH]c3c(N4CCN(Cc5ccc6c(c5)OCO6)CC4)ncnc3c2c1 |  | 23.1 µM (active)
53 | Cc1nc2ccccc2nc(C)c1=NOCc1ccc(Cl)cc1Cl | -3.31% | 
54 | COc1ccc(OC)c(S(=O)(=O)n2c([N+](=O)[O-])cnc2C)c1 | 7.69% | 
55 | Nc1nc(CSc2nnnn2-c2ccccc2)nc(Nc2ccccc2)n1 | -11% | 
56 | O=C1c2ccccc2NC(c2ccc(-c3cccc(Cl)c3)o2)N1O (configuration not stated) |  | 20 µM (active)
57 | C[C@@H]1CN([C@H](C)CO)S(=O)(=O)c2ccc(C#CC3CCCCC3)cc2O[C@H]1CN(C)C(=O)Cc1ccncc1 | -20.4% | 
58 | C[C@@H]1CN([C@@H](C)CO)S(=O)(=O)c2ccc(C#Cc3cccc(F)c3)cc2O[C@H]1CN(C)S(=O)(=O)c1cn(C)cn1 | -3.82% | 
59 | Cc1sc2ncnc(SCC(=O)NC3CCS(=O)(=O)C3)c2c1C (configuration not stated) | -2.68% | 
60 | COc1cccc(CNc2nc(NCc3ccccc3OC)nc3ccsc23)c1 |  | 23.1 µM (active)
61 | O=S(=O)(NCCCc1ccccc1)c1ccc(Br)cc1 | 2.69% | 
62 | Cc1ccc(S(=O)(=O)N[C@H]2CCC[C@@H]2O)cc1 | 21.9% | 

Reference: PubChem BioAssay AID686971 (National Center for Advancing Translational Sciences (NCATS), 2013)
